Inconclusive results are not listed. Activity calls are given as the source filed them. Rule for the calls: active = hit-call score of the fitted dose curve at least 0.9, where 1 is the maximum; inconclusive = response in the unintended direction; inactive = score below 0.9.
Each compound was assayed against human Vascular Endothelial Growth Factor Receptor 1 (VEGFR1), FLT1 (gene 2321) (UniProt P17948) (assay: NVS_ENZ_hVEGFR1: NovaScreen (NVS) Enzymatic Assay for human Vascular Endothelial Growth Factor Receptor 1 (VEGFR1) (AID 2283226)).
Procedure, shortened: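 Cell-free assay of recombinant human VEGFR1 kinase with substrate, measured 1 h after dosing; fluorescence with electrophoretic mobility-shift separation of substrate and product, referenced to DMSO; primary screen at 25 uM in duplicate, actives then run in concentration series.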

human Vascular Endothelial Growth Factor Receptor 1 (VEGFR1), FLT1 (gene 2321), sequence (P17948 whole entry, looked up): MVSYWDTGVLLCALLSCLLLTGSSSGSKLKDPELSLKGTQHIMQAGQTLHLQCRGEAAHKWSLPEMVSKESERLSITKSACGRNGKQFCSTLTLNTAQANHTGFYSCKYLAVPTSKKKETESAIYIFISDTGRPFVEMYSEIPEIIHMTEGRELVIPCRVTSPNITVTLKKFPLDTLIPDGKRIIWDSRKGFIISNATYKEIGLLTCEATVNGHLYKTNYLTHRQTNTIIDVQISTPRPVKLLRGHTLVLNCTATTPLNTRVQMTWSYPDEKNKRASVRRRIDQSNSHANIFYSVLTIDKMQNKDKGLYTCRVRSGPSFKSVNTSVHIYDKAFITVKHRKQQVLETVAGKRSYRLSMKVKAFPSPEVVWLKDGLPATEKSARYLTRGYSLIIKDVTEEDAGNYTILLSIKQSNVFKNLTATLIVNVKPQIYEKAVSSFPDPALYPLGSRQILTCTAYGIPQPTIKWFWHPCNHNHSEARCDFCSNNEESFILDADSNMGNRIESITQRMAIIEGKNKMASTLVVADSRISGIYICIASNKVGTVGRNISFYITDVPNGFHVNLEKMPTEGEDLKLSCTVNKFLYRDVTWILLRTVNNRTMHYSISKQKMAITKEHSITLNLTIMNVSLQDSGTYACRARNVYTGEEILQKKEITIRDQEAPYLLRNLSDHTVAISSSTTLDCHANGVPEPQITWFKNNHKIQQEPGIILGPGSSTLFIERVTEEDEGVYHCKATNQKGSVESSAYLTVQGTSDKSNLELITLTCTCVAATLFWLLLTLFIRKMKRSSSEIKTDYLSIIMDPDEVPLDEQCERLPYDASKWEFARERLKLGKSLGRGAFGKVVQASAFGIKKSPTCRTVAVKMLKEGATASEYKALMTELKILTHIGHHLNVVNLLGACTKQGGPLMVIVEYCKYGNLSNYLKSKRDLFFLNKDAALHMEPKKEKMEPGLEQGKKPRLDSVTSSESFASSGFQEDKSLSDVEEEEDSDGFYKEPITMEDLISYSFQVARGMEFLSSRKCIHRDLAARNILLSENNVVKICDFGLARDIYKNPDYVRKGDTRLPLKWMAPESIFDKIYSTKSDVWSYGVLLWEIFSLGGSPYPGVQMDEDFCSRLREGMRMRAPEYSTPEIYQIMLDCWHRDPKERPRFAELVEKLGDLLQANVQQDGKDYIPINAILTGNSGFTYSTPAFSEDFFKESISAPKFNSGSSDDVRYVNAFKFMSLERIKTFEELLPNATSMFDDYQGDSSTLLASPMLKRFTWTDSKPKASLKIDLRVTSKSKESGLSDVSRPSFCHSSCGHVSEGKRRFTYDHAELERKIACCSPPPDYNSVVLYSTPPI

| Structure (SMILES) | outcome |
| --- | --- |
| CCCCCCCCCCC | inactive |
| CCc1c(C(=O)NN2CCCCC2)nn(-c2ccc(Cl)cc2Cl)c1-c1ccc(Br)cc1 | inactive |
| CCCCc1ccc2c(n1)[C@@H](c1ccc(OC)cc1C[C@H](C)C(=O)O)[C@H](C(=O)O)[C@H]2c1ccc2c(c1)OCO2 | inactive |

The compounds below were run against rabbit Imidazoline 2 Central (I2C), CKB (gene 100009085) (UniProt P00567) (assay: NVS_ENZ_rabI2C: NovaScreen (NVS) Enzymatic Assay for rabbit Imidazoline 2 Central (I2C) (AID 2283228)).
Procedure, shortened: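 Rabbit brain membranes, cell-free; readout by filter-based scintillation counting 1.5 hours after dosing, loss of signal vs DMSO. Initial duplicate test at 25 uM, then concentration-response with 50 uM top concentration.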

rabbit Imidazoline 2 Central (I2C), CKB (gene 100009085), sequence (P00567 whole entry, looked up): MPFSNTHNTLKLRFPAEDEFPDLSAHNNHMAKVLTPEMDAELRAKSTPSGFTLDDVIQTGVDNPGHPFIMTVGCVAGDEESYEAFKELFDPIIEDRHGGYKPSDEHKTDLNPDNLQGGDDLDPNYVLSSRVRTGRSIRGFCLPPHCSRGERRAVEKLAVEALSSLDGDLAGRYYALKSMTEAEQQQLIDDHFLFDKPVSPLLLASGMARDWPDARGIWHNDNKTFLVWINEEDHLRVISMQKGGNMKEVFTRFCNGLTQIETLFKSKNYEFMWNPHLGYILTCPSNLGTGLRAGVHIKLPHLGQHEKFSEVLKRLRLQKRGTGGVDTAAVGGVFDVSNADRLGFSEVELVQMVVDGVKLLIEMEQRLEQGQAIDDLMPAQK

| Structure (SMILES) | outcome | AC50 |
| --- | --- | --- |
| NC(=O)Cn1c(=O)cc(CCN2CCN(c3nccc4sccc34)CC2)c2ccc(F)cc21 | inactive | – |
| Oc1ccc2c(c1)OC[C@@H](N1CCC(O)(c3ccc(F)cc3)CC1)[C@H]2O | inactive | – |
| CCOC(=O)CCC(=O)OCC | inactive | – |
| Nc1ccccc1N | inactive | – |
| CN1CCN(Cc2cc(-c3ccc4[nH]c(=O)oc4c3)co2)[C@@H](c2ccc(F)cc2)C1 | – | 22 µM (active) |
| O=C(N[C@@H](Cc1ccccc1)[C@@H](O)C(=O)N1C[C@@H](O)[C@@H](O)C1)c1cc2cc(Cl)ccc2[nH]1 | inactive | – |
| CCOc1ccc2c(c1)C(C)=CC(C)(C)N2 | inactive | – |

From PubChem BioAssay (EPA / NIEHS)
